The campaign covered roughly 360,000 compounds. About 950 (0.26%) were called active. Many of the other results were omitted from the sample, so actives are more common in it than they were. Values without a mark were called inactive. Cut-off read from the data, not from the text of the source: active = inhibition above about 11%; inactive = the rest.
experiment: reduced absorbance of E. coli cultures with phage – HTS, RecBCD inhibitor project, primary screen (AID 651602); settings: growth absorbance, at 11.9 µM, active compounds read high

Row | Compound | inhibition
1 | COc1ccc(N=Cc2c(O)n(C)c(=O)[nH]c2=O)cc1 | 0.79%
2 | O=[N+]([O-])c1cnc2ccc3ccccc3c2c1 | 18.9% (active)
3 | COC(=O)C1=C(c2ccc(OCc3ccccc3)cc2)C[C@@H]2CC[C@H]1N2C(=O)NCc1cccc(F)c1 | 4.61%
4 | N#CC1=C(N)Oc2c(c(=O)oc3ccccc23)C1c1ccccc1OC(=O)c1cccs1 (stereo not given) | 5.44%
5 | Cc1ccc(-n2c(-c3ccc([N+](=O)[O-])cc3)nc3ccccc3c2=O)cc1 | 0.89%
6 | C/C(=N/O)c1ccc2ccc3ccccc3c2c1 | 1.01%
7 | Cc1cccc(-n2c(C)nc3cc(C(=O)N4CCC5(CC4)OCCO5)ccc32)c1 | 4.97%
8 | CCc1nnc(NS(=O)(=O)c2ccc(N=Cc3c(O)n(-c4ccccc4)c(=O)[nH]c3=O)cc2)s1 | 11.9% (active)
9 | CCC1(C)CC(CCNCc2ccc(N(C)C)cc2)(c2ccc(F)cc2)CCO1 (stereo not given) | 4.38%
10 | O=c1[nH]c(=O)n(-c2ccccc2)c(O)c1C=NC12CN3CN(CN(C3)C1)C2 | 1.36%

Reference: PubChem BioAssay AID651602 (The Scripps Research Institute Molecular Screening Center, 2012)
